Measured values: PubChem BioAssay (EPA / NIEHS)
Active and inactive are the calls of the source. How the source made its calls: active means hit-call score of the fitted dose curve at least 0.9, where 1 is the maximum; inactive means score below 0.9.

What was measured:
Settings in all cases: mRNA level, 48 h; actives raise or lower the signal
[1] = read-out: Lipase C (LIPC), LIPC (gene 3990); experiment: LTEA_HepaRG_LIPC: Life Technologies and Expression Analysis (LTEA) Assay for Lipase C (LIPC) using HepaRG (AID 2283514)
Method in brief: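 HepaRG cells, 48 h after plating, treated in duplicate for 48 h in serum-free induction medium over 8 half-log concentrations from 100 uM, 0.5% DMSO. LIPC mRNA by TaqMan qRT-PCR normalized to ACTB/GAPDH/POLR2A; bidirectional fit versus DMSO.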

[2] = read-out: Lipoprotein lipase (LPL), LPL (gene 4023); experiment: LTEA_HepaRG_LPL: Life Technologies and Expression Analysis (LTEA) Assay for Lipoprotein lipase (LPL) using HepaRG (AID 2283515)
Method in brief: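 Differentiated HepaRG cells, plated 48 h, then exposed 48 h in serum-free induction medium to 8 concentrations (top 100 uM, half-log steps) in 0.5% DMSO, duplicate. LPL mRNA measured by qRT-PCR, normalized to ACTB, GAPDH and POLR2A.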

[3] = read-out: MicroRNA 122 (MIR122), gene 406906; experiment: LTEA_HepaRG_MIR122: Life Technologies and Expression Analysis (LTEA) Assay for MicroRNA 122 (MIR122) using HepaRG (AID 2283516); further: the transcript read is the microRNA miR-122
Method in brief: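 HepaRG, 48 h exposure, 8-pt half-log from 100 uM, 0.5% DMSO; TaqMan qRT-PCR; bidirectional fit vs DMSO.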

[4] = read-out: matrix metalloproteinase-10 (MMP10), MMP10 (gene 4319); experiment: LTEA_HepaRG_MMP10: Life Technologies and Expression Analysis (LTEA) Assay for matrix metalloproteinase-10 (MMP10) using HepaRG (AID 2283517)
Method in brief: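 Differentiated HepaRG cells in serum-free induction medium exposed 48 h in duplicate to 8-point half-log series up to 100 uM in 0.5% DMSO. mRNA quantified by qRT-PCR, normalised to ACTB, GAPDH, POLR2A; bidirectional fit versus DMSO.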

MYC, MYC (gene 4609) = experiment: LTEA_HepaRG_MYC: Life Technologies and Expression Analysis (LTEA) Assay for MYC using HepaRG (AID 2283518)
Method in brief: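 MYC transcript changes, up or down relative to 0.5% DMSO, from TaqMan qRT-PCR normalized to three housekeeping genes. Human HepaRG cultures received chemicals for 48 h at eight half-log concentrations up to 100 uM, in duplicate.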

[5] = read-out: matrix metalloproteinase-3 (MMP3), MMP3 (gene 4314); experiment: LTEA_HepaRG_MMP3: Life Technologies and Expression Analysis (LTEA) Assay for matrix metalloproteinase-3 (MMP3) using HepaRG (AID 2283519)
Method in brief: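 HepaRG cells (~100,000/well) in serum-free induction medium were dosed in duplicate for 48 h with an 8-point half-log series from 100 uM, 0.5% DMSO. MMP3 mRNA was quantified by Fluidigm TaqMan qRT-PCR, normalized to three housekeeping genes.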

[6] = read-out: Paternally Expressed 10 (PEG10), PEG10 (gene 23089); experiment: LTEA_HepaRG_PEG10: Life Technologies and Expression Analysis (LTEA) Assay for Paternally Expressed 10 (PEG10) using HepaRG (AID 2283520);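 on AC50: PEG10 transcript by qRT-PCR normalised to ACTB GAPDH and POLR2A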
Method in brief: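 Chemicals tested on HepaRG cells for 48 h, highest concentration 100 uM. PEG10 expression assessed by qRT-PCR relative to DMSO control.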

[7] = read-out: Nuclear factor NF-kappa-B p105 subunit (Homo sapiens) (UniProt P19838); experiment: LTEA_HepaRG_NFKB1: Life Technologies and Expression Analysis (LTEA) Assay for Nuclear Factor Kappa B Subunit 1 (NFKB1) using HepaRG (AID 2283521);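 further: differentiated human HepaRG liver cells in serum-free induction medium; TaqMan qRT-PCR transcript normalised to ACTB GAPDH and POLR2A housekeeping genes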
Method in brief: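 Human HepaRG cells receive eight half-log concentrations, highest 100 uM, for 48 h. NFKB1 expression is then quantified by qRT-PCR and analysed for up- or down-regulation relative to 0.5% DMSO vehicle.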

[8] = read-out: Protein phosphatase 2A (PPP2R4), PTPA (gene 5524); experiment: LTEA_HepaRG_PPP2R4: Life Technologies and Expression Analysis (LTEA) Assay for Protein phosphatase 2A (PPP2R4) using HepaRG (AID 2283522)
Method in brief: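 Gene-expression endpoint in HepaRG hepatic cells: 48 h treatment across eight half-log concentrations up to 100 uM in 0.5% DMSO. PPP2R4 mRNA by qRT-PCR, normalized to three endogenous control genes.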

[9] = read-out: Phosphatase and tensin (PTEN), PTEN (gene 5728); experiment: LTEA_HepaRG_PTEN: Life Technologies and Expression Analysis (LTEA) Assay for Phosphatase and tensin (PTEN) using HepaRG (AID 2283523)
Method in brief: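 HepaRG cells, 48 h after plating, exposed in duplicate for 48 h in serum-free induction medium to 8 half-log concentrations up to 100 uM (0.5% DMSO). PTEN mRNA by qRT-PCR, normalized to ACTB, GAPDH, POLR2A; bidirectional fit versus DMSO.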

Measured: AC50

Nuclear factor NF-kappa-B p105 subunit (Homo sapiens), sequence (P19838 whole entry, looked up): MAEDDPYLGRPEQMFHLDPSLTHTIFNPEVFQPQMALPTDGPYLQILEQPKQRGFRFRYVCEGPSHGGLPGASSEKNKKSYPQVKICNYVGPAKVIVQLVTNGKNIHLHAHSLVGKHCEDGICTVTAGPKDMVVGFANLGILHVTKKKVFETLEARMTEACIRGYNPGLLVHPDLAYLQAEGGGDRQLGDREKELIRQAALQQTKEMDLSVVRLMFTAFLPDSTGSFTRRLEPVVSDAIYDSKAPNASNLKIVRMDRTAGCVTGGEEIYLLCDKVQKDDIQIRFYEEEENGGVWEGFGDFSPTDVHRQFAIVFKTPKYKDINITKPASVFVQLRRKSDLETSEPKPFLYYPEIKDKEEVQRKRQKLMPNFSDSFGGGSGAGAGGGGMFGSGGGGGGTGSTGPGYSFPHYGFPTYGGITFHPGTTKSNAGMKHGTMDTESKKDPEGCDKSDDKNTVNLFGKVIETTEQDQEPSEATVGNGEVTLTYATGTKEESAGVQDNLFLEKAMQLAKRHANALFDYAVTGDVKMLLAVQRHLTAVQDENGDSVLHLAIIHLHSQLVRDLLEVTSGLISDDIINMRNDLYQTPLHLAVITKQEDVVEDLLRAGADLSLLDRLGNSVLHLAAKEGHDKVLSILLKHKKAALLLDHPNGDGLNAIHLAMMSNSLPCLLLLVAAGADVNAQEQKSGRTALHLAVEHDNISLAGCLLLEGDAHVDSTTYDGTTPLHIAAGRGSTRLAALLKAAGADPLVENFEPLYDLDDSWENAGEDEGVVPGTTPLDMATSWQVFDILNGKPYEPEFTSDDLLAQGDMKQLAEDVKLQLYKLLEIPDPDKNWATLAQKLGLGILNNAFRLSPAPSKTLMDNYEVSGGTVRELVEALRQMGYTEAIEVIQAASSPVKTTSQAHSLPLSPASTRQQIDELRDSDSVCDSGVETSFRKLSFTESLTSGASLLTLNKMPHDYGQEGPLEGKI

O=c1ccc(=O)[nH][nH]1
inactive: all assays above

CCCOCC(=Nc1ccc(Cl)cc1C(F)(F)F)n1ccnc1
active: [1] 15.8 µM | [2] 12.8 µM | [3] 17.1 µM | [4] 78.7 µM | MYC, MYC (gene 4609) 50 µM | [5] 84.3 µM | [6] 28.3 µM | [8] 80.7 µM | [9] 81.8 µM
inactive: [7]

CCc1cccc(CC)c1N(COC)C(=O)CCl
inactive: all assays above

CCOP(=O)(NC(C)C)Oc1ccc(SC)c(C)c1 (stereo not given)
active: [6] 50 µM
inactive: all other assays above

CCCOc1nn(C(=O)NS(=O)(=O)c2ccccc2C(=O)OC)c(=O)n1C
inactive: all assays above

Nc1nc(N)nc(NC2CC2)n1
inactive: all assays above

COc1cc(OC)nc(Sc2cccc(Cl)c2C(=O)O)n1
inactive: all assays above

O=C(O)c1cc(Oc2ccc(C(F)(F)F)cc2Cl)ccc1[N+](=O)[O-]
active: [2] 12.6 µM | [6] 50 µM
not listed: [9]
inactive: all other assays above

CC1(C(=O)Nc2ccc(O)c(Cl)c2Cl)CCCCC1
inactive: all assays above

COc1ccc(C(=CC(=O)N2CCOCC2)c2ccc(Cl)cc2)cc1OC
active: [6] 4.02 µM
inactive: all other assays above

CCOC(=O)CC(SP(=O)(OC)OC)C(=O)OCC (stereo not given)
inactive: all assays above

O=[N+]([O-])c1cc(C(F)(F)F)c(Cl)c([N+](=O)[O-])c1Nc1ncc(C(F)(F)F)cc1Cl
inactive: MYC, MYC (gene 4609) | [7]
active: [1] 24.4 µM | [2] 74.1 µM | [3] 15.8 µM | [4] 24.8 µM | [5] 25 µM | [6] 49.2 µM | [8] 65.2 µM | [9] 59.8 µM

CN(C)C(=O)Nc1cccc(C(F)(F)F)c1
active: [1] 50 µM | [5] 82.7 µM
inactive: all other assays above

CC1=NNC(=O)N(/N=C/c2cccnc2)C1
inactive: all assays above

C[N+]1(C)CCCCC1
inactive: all assays above

N#CSCSC#N
active: [1] 93.7 µM | [2] 78.1 µM | [3] 65.1 µM | [4] 83 µM
inactive: all other assays above

CC(C1CC1)C(O)(Cn1cncn1)c1ccc(Cl)cc1 (stereo not given)
not listed: [5]
inactive: all other assays above

CCc1cnc(C2=NC(C)(C(C)C)C(=O)N2)c(C(=O)O)c1 (stereo not given)
not listed: [7]
inactive: all other assays above

CN1COCN(Cc2cnc(Cl)s2)C1=N[N+](=O)[O-]
inactive: all assays above

Cc1nn(-c2cc(NS(C)(=O)=O)c(Cl)cc2Cl)c(=O)n1C(F)F
not listed: [7]
inactive: all other assays above

CCCCSP(=O)(SCCCC)SCCCC
active: [1] 83.6 µM | [2] 68.5 µM
not listed: [7]
inactive: all other assays above
